# Test results from ChEMBL document CHEMBL4513146, “CO-ADD screening of Karazin Kharkiv National University (Ukraine) compounds”.
# Measured potencies and affinities stand elsewhere.
# Experiments:
# [1] = tested on: Staphylococcus aureus; conditions: Concentration 32 ug.mL-1;; ASSAY_TEST Inhibition of Bacterial Growth; detection method Absorption (OD600); MEDIA CAMHB; plate type 384well; NBS; CORNING #3640; time 18 hr
# [2] = tested on: Escherichia coli; conditions: Concentration 32 ug.mL-1;; ASSAY_TEST Inhibition of Bacterial Growth; detection method Absorption (OD600); MEDIA CAMHB; plate type 384well; NBS; CORNING #3640; time 18 hr
structure (smiles),measurement,setting,value
CCc1ccc(NC(=O)Cn2nc3c(Oc4cccc(OC)c4)nccn3c2=O)cc1,Inhibition,[1],5.31%
same,Inhibition,[2],-1.12%
CCCn1c(=O)c2sccc2n2c(=O)n(CC(=O)c3cc(C)ccc3C)nc12,Inhibition,[1],7.83%
same,Inhibition,[2],0.58%
COc1ccccc1NC(=O)Cn1nc2c(SCc3ccccc3)nccn2c1=O,Inhibition,[1],-5.43%
same,Inhibition,[2],-12.47%
O=C(Cn1nc2ccc(SCc3ccc(Cl)cc3)nn2c1=O)Nc1ccc2c(c1)CCC2,Inhibition,[1],2.54%
same,Inhibition,[2],-5.73%
COc1ccccc1N1CCN(C(=O)CSc2nnc3c(=O)n(-c4ccc(F)cc4)ccn23)CC1,Inhibition,[1],6.93%
same,Inhibition,[2],2.55%
COc1ccc(-c2cc3c4nn(CC(=O)Nc5ccc(OC)c(Cl)c5)c(=O)n4ccn3n2)cc1,Inhibition,[1],-2.49%
same,Inhibition,[2],-6.71%
COc1ccc(NC(=O)CSc2nc3ccccc3n3c(C(C)C)nnc23)c(OC)c1,Inhibition,[1],1.68%
same,Inhibition,[2],-5.84%
CSc1cccc(NC(=O)Cn2c(=O)c3nnc(C(C)C)n3c3ccccc32)c1,Inhibition,[1],14.38%
same,Inhibition,[2],4.25%
O=C(Cn1nc2c(SC3CCCCC3)nccn2c1=O)Nc1ccc(F)cc1,Inhibition,[1],2.79%
same,Inhibition,[2],-5.61%
CCCn1c(=O)c2ccc(C(=O)NC3CCCCC3)cc2n2c(=O)n(CC#N)nc12,Inhibition,[1],0.58%
same,Inhibition,[2],2.29%
O=c1c2sccc2n2c(=O)n(Cc3ccc(Br)cc3)nc2n1Cc1cccs1,Inhibition,[1],-10.81%
same,Inhibition,[2],-9.69%
COc1cccc(-n2ccn3c(SCC(=O)Nc4cc(F)ccc4F)nnc3c2=O)c1,Inhibition,[1],11.04%
same,Inhibition,[2],-6.25%
COc1cccc(-n2ccn3c(SCC(=O)c4ccc(C)cc4)nnc3c2=O)c1,Inhibition,[1],8.57%
same,Inhibition,[2],-9.45%
CCc1ccccc1Sc1nccn2c(=O)n(CC(=O)Nc3ccc(OC)cc3)nc12,Inhibition,[1],-2.16%
same,Inhibition,[2],-10.01%
Cc1nnc2ccc(S(=O)(=O)N(Cc3ccccc3F)c3ccc(F)c(F)c3)cn12,Inhibition,[1],3.86%
same,Inhibition,[2],-6.57%
CCCCN(CC)c1ccc2nnc(CCc3nc(-c4ccc(Br)cc4)no3)n2n1,Inhibition,[1],6.29%
same,Inhibition,[2],-0.23%
COc1ccc(NC(=O)c2ccc3nn(CC(=O)Nc4ccc(S(C)(=O)=O)cc4)c(=O)n3c2)cc1,Inhibition,[1],11.72%
same,Inhibition,[2],-6.83%
O=C(Cn1nc2n(CCc3ccccc3)c(=O)c3ccccc3n2c1=O)Nc1ccc2c(c1)OCO2,Inhibition,[1],-2.08%
same,Inhibition,[2],-8.34%
O=C(Cn1nc2ccc(Sc3cccc(F)c3)nn2c1=O)NCc1ccc(Cl)cc1,Inhibition,[1],1.01%
same,Inhibition,[2],1.23%
CCC(C)NC(=O)c1ccc2c(=O)n(CCC(C)C)c3nn(CC#N)c(=O)n3c2c1 (configuration not stated),Inhibition,[1],11.05%
same,Inhibition,[2],-1.24%
Cc1ccc(Oc2nccn3c(=O)n(CC(=O)Nc4ccccc4F)nc23)cc1,Inhibition,[1],4.19%
same,Inhibition,[2],-1.2%
O=C(Cn1nc2c3cc(-c4ccc(Cl)cc4)nn3ccn2c1=O)NCc1ccccc1,Inhibition,[1],12.1%
same,Inhibition,[2],4.95%
CCCN(C)c1nccn2c(=O)n(CC(=O)Nc3ccc(F)cc3)nc12,Inhibition,[1],13.38%
same,Inhibition,[2],-2.86%
O=C(Cn1nc2ccc(-c3ccccc3)nn2c1=O)Nc1ccc(F)c(Cl)c1,Inhibition,[1],7.52%
same,Inhibition,[2],-1.06%
Cc1ccc(-c2cc3c4nnc(CCC(=O)NCc5ccc(C(F)(F)F)cc5)n4ccn3n2)cc1C,Inhibition,[1],3.78%
same,Inhibition,[2],-2.88%
CCOc1ccc(NC(=O)Cn2nc3c4c5c(sc4ncn3c2=O)CCCC5)cc1,Inhibition,[1],-17.71%
same,Inhibition,[2],0.82%
COc1ccccc1N1CCN(C(=O)Cn2nc3ccc(-c4ccc(Cl)cc4)nn3c2=O)CC1,Inhibition,[1],8.63%
same,Inhibition,[2],0.78%
CCc1nnc2ccc(S(=O)(=O)N(Cc3ccccc3)c3ccccc3)cn12,Inhibition,[1],5.6%
same,Inhibition,[2],-2.89%
COc1cccc(CN(c2cccc(C)c2)S(=O)(=O)c2ccc3nnc(C)n3c2)c1,Inhibition,[1],1.31%
same,Inhibition,[2],-6.19%
N#CCSc1nnc2c(=O)n(-c3ccc(Br)cc3)ccn12,Inhibition,[1],14.93%
same,Inhibition,[2],-0.38%
O=S(=O)(c1ccc2nncn2c1)N(Cc1ccccc1)c1ccc(F)c(F)c1,Inhibition,[1],-0.12%
same,Inhibition,[2],-6.68%
O=C(Cn1nc2c(Sc3ccccc3)nccn2c1=O)Nc1ccc2c(c1)OCCO2,Inhibition,[1],-4.66%
same,Inhibition,[2],-0.55%
CCCCN(C)c1ccc2nnc(CCc3nc(-c4cccc(Br)c4)no3)n2n1,Inhibition,[1],7.62%
same,Inhibition,[2],-1.77%
COc1cccc(-n2ccn3c(=O)n(Cc4ccc([N+](=O)[O-])cc4)nc3c2=O)c1,Inhibition,[1],7.57%
same,Inhibition,[2],-2.91%
O=C(Cn1nc2ccc(-c3ccc(Cl)cc3)nn2c1=O)NC1CCCC1,Inhibition,[1],12.95%
same,Inhibition,[2],1.75%
Cc1cccc(NC(=O)Cn2nc3c(SCc4ccc(Cl)cc4)nccn3c2=O)c1C,Inhibition,[1],13.84%
same,Inhibition,[2],-3.65%
Cc1ccc(-c2cc3c4nn(CC(=O)Nc5ccc(Br)cc5)c(=O)n4ccn3n2)cc1C,Inhibition,[1],0.82%
same,Inhibition,[2],-8.3%
CCc1nnc2c(SCC(=O)Nc3ccc(C)cc3Br)nc3ccccc3n12,Inhibition,[1],2.22%
same,Inhibition,[2],-2.07%
Cc1cc(C)cc(Nc2nc(C)cc3nn(CC(=O)Nc4cc(F)ccc4F)c(=O)n23)c1,Inhibition,[1],10.55%
same,Inhibition,[2],0.49%
Cc1c(Cl)cccc1-n1ccn2c(=S)[nH]nc2c1=O,Inhibition,[1],26.02%
same,Inhibition,[2],0.89%
CCOc1ccccc1NC(=O)Cn1nc2c(Sc3ccccc3)nccn2c1=O,Inhibition,[1],-2.46%
same,Inhibition,[2],-5.85%
COc1cccc(Oc2nccn3c(=O)n(CC(=O)Nc4ccc(C)cc4Cl)nc23)c1,Inhibition,[1],10.57%
same,Inhibition,[2],-3.8%
COc1cc(NC(=O)Cn2nc3c(N4CCCC(C)C4)nccn3c2=O)cc(OC)c1 (configuration not stated),Inhibition,[1],-12.69%
same,Inhibition,[2],-14.56%
CCC(C)NC(=O)Cn1nc2n(CC(C)C)c(=O)c3ccc(C(=O)NC4CCCCC4)cc3n2c1=O (configuration not stated),Inhibition,[1],7.36%
same,Inhibition,[2],-3.14%
CCC(C)NC(=O)c1ccc2c(=O)n(C3CC3)c3nn(CC(=O)NC(C)C)c(=O)n3c2c1 (configuration not stated),Inhibition,[1],10.01%
same,Inhibition,[2],-2.07%
Cc1ccc(-c2ccc3nn(Cc4nc(-c5ccc(Cl)cc5)no4)c(=O)n3n2)cc1,Inhibition,[1],5.13%
same,Inhibition,[2],0.55%
Cc1cccc(C)c1NC(=O)Cn1nc2n(C)c(=O)c3c(c(-c4ccccc4)cn3C)n2c1=O,Inhibition,[1],8.81%
same,Inhibition,[2],0.54%
Cc1ccc(C)c(Cn2nc3ccc(-c4ccc(C)c(C)c4)nn3c2=O)c1,Inhibition,[1],6.01%
same,Inhibition,[2],-0.08%
CC(C)(C)Sc1ccc2nn(CC(=O)Nc3ccccc3Cl)c(=O)n2n1,Inhibition,[1],7.11%
same,Inhibition,[2],-2.79%
O=S(=O)(c1cccn2cnnc12)N(Cc1cccc(Cl)c1)c1cc(F)cc(F)c1,Inhibition,[1],17.81%
same,Inhibition,[2],-3.49%
CCCN(C)c1nccn2c(=O)n(CC(=O)Nc3cccc(SC)c3)nc12,Inhibition,[1],12.22%
same,Inhibition,[2],-2.46%
COc1cccc(-n2ccn3c(SCC(=O)c4c(C)[nH]c5ccccc45)nnc3c2=O)c1,Inhibition,[1],10.32%
same,Inhibition,[2],-7.21%
COc1cc(OC)c(NC(=O)Cn2nc3c(Sc4cccc(C)c4)nccn3c2=O)cc1Cl,Inhibition,[1],10.36%
same,Inhibition,[2],-1.94%
Cc1ccc(Sc2ccc3nn(CC(=O)Nc4cccc(Cl)c4)c(=O)n3n2)cc1,Inhibition,[1],-1.85%
same,Inhibition,[2],-11.91%
CCOC(=O)c1ccccc1NC(=O)Cn1nc2c(Oc3cccc(C)c3C)nccn2c1=O,Inhibition,[1],5.11%
same,Inhibition,[2],-6.35%
CCc1cccc(NC(=O)CSc2nnc3c(=O)n(-c4cccc(OC)c4)ccn23)c1,Inhibition,[1],9.81%
same,Inhibition,[2],-1.21%
Cc1ccc(N(Cc2ccccc2F)S(=O)(=O)c2ccc3nncn3c2)cc1,Inhibition,[1],-11.4%
same,Inhibition,[2],-11.46%
Cc1ccc(Oc2nccn3c(=O)n(CC(=O)NCCC4=CCCCC4)nc23)cc1,Inhibition,[1],4.93%
same,Inhibition,[2],-4.1%
Cc1cc(C)cc(NC(=O)Cn2nc3c4cc(-c5ccc(C)c(C)c5)nn4ccn3c2=O)c1,Inhibition,[1],5.77%
same,Inhibition,[2],-4.98%
CCCCn1c(=O)c2sccc2n2c(=O)n(CC(=O)NC(C)CC)nc12 (configuration not stated),Inhibition,[1],-5.96%
same,Inhibition,[2],-9.68%
COc1ccc(-c2cc3c4nnc(SCC(=O)Nc5cccc(C)c5C)n4ccn3n2)cc1,Inhibition,[1],-11.43%
same,Inhibition,[2],-10.61%
Cc1ccccc1CN(c1cccc(F)c1)S(=O)(=O)c1ccc2nncn2c1,Inhibition,[1],-9.31%
same,Inhibition,[2],-3.51%
O=C(Cn1nc2c(SC3CCCCC3)nccn2c1=O)N1CCN(c2ccc(F)cc2)CC1,Inhibition,[1],8.31%
same,Inhibition,[2],-3.97%
CCCCOc1ccc(-c2cc3c4nnc(SCC(=O)Nc5cc(C)ccc5OC)n4ccn3n2)cc1,Inhibition,[1],-29%
same,Inhibition,[2],-22.73%
O=C(Cn1nc2ccc(SCc3ccc(Cl)cc3)nn2c1=O)Nc1cccc(F)c1,Inhibition,[1],-14.75%
same,Inhibition,[2],-12.61%
Cc1ccc(-c2cc3c4nn(CC(=O)Nc5ccc(F)cc5Cl)c(=O)n4ccn3n2)cc1,Inhibition,[1],-0.44%
same,Inhibition,[2],-5.61%
COc1ccc(-c2cc3c4nnc(SCC(=O)NCc5ccc(C)cc5)n4ccn3n2)cc1,Inhibition,[1],-10.11%
same,Inhibition,[2],0.51%
CCc1nnc2c(S(=O)(=O)N(Cc3cccc(F)c3)c3ccc(F)cc3)cccn12,Inhibition,[1],-7.77%
same,Inhibition,[2],-5%
CCCCOc1ccc(-c2cc3c4nnc(SCC(=O)Nc5ccccc5F)n4ccn3n2)cc1,Inhibition,[1],-0.1%
same,Inhibition,[2],-3.53%
Cc1cccc(CN(c2ccc(C(C)C)cc2)S(=O)(=O)c2cccn3c(C)nnc23)c1,Inhibition,[1],5.76%
same,Inhibition,[2],-1.18%
COc1ccc(-c2cc3c4nn(CC(=O)Nc5cccc(C(C)=O)c5)c(=O)n4ccn3n2)cc1,Inhibition,[1],-6.93%
same,Inhibition,[2],-6.63%
